Measurements: PubChem BioAssay (NCI)
This is part of a sample that, as a whole, favours compounds with a hit. Of some 83,000 tested, about 20% had one in any assay.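 Compound tested at a single concentration for 48 hours in 96-well plates; a percent growth value below 10 was scored as active.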 Values without a mark were called inactive. Active and inactive are the calls of the source.

Legend:
Test in all cases: NCI-60 one-dose screen, 48 h (100 = growth as untreated, 0 = no growth, -100 = all killed)
Details in all cases: 10 µM unless noted
SK-MEL-2 melanoma = tested on: SK-MEL-2 melanoma
EKVX NSCLC = tested on: EKVX NSCLC
SN12C renal = tested on: SN12C renal
UO-31 renal = tested on: UO-31 renal
TK-10 renal = tested on: TK-10 renal
ACHN renal = tested on: ACHN renal
CAKI-1 renal = tested on: CAKI-1 renal
A498 renal = tested on: A498 renal
CCRF-CEM leukemia = tested on: CCRF-CEM leukemia
MOLT-4 leukemia = tested on: MOLT-4 leukemia

Structure (SMILES) | growth (SK-MEL-2 melanoma) | growth (EKVX NSCLC) | growth (SN12C renal) | growth (UO-31 renal) | growth (TK-10 renal) | growth (ACHN renal) | growth (CAKI-1 renal) | growth (A498 renal) | growth (CCRF-CEM leukemia) | growth (MOLT-4 leukemia)
O=C(CI)NC(=O)NC(=O)NCc1ccccc1 | 69.4% | 93.6% | 33% | -20.6% (active) | 74.7% | -45.5% (active) | 5.31% (active) | 91.2% | -23.8% (active) | -24.5% (active)
Oc1c(CN2CCCC2)cc(CSCc2ccccc2)c2cccnc12 | 11.3% | 37% | 17.6% | -18% (active) | 22.4% | 5.28% (active) | 7.37% (active) | 9.44% (active) | -14.9% (active) | -14.4% (active)
COc1ccc(/C=C/C(c2cc(OC)c(OC)c(OC)c2)n2ccnc2)cc1O (stereo not given) | 41.7% | 81.2% | 57.2% | 59.9% | 84.5% | 46.3% | 60.2% | 67.5% | 37.1% | 31.9%
O=C(N/N=C/c1cc(Cl)ccc1O)c1ccccc1Nc1ccnc(C(F)(F)F)c1 | 90.7% | 22.9% | 20.7% | 21.1% | 46.4% | 14.9% | 34.6% | 65.7% | 12.4% | 55%
O=C(NC(Cc1nnc2n(Cc3ccccc3)c(=O)c3c4c(sc3n12)CCCC4)c1ccccc1)c1ccccc1 (stereo not given) | 108% | 99.3% | 119% | 65% | 119% | 127% | 101% | 109% | 61.9% | 61.2%
COc1ccc(C(O)c2cc3c(N)c(C(=O)Nc4cccc(Cl)c4C)sc3nc2C)cc1 (stereo not given) | 17% | 35% | 13.6% | 17.9% | 44.1% | 24.7% | 13.8% | -24.7% (active) | 10.1% | 15.2%
CN(C)CCCC1(c2ccc(F)cc2)OCc2cc(-c3cc4ccccc4s3)ccc21 (stereo not given) | 72.3% | 46.8% | 37% | 21% | 60.5% | 14.3% | 21.4% | 81% | 4.59% (active) | -8.07% (active)
O=C(CCCCCCN1CC(=O)N2[C@H](c3ccc(Cl)cc3)c3[nH]c4ccccc4c3C[C@@H]2C1=O)NO | 66.1% | 65.7% | 63.1% | 57.9% | 55.8% | 84.4% | 65.2% | 78.9% | 25.7% | 4.87% (active)
Cc1ccc(/C=C/C(=O)Nc2ncc(Cc3ccc(F)cc3)s2)o1 | 46.9% | 48.5% | 66.3% | 40.4% | 61.9% | 56.3% | 35.4% | 27.3% | 45.1% | 35%
COc1cccc(/C=C/C(=O)c2cccc(Nc3nc(Nc4ccccc4)nc(Nc4ccccc4)n3)c2)c1 | 57.9% | 78.6% | 106% | 56.9% | 77.5% | 86% | 84.4% | 94.7% | 43.8% | 58.8%
O=C(/C=C/c1ccc(Oc2ccc(Br)cc2)cc1)c1ccc(Br)cc1 | 96.5% | 103% | 97.2% | 78.8% | 95.2% | 102% | 93.5% | 73.6% | 91.9% | 90.5%
Cc1ccc2nc(NC(=O)CSc3nc(-c4ccccc4)c(C#N)c4nnnn34)sc2c1 | 109% | 106% | 111% | 80.2% | 141% | 106% | 94.6% | 109% | 106% | 99.4%
COc1cc2c(cc1OCCCCN1CCN(C(=S)SCCC(C#N)(c3ccccc3)c3ccccc3)CC1)N=C[C@@H]1CCCN1C2=O | -95.1% (active) | -94.8% (active) | -57.4% (active) | 10.8% | -79.6% (active) | -68.8% (active) | -64.7% (active) | -95% (active) | -20.2% (active) | -13.2% (active)
